# Laboratory results: PubChem BioAssay (NCATS)
# Inconclusive results are not listed. Values without a mark were called inactive. Active and inactive are the calls of the source. Calls follow the shape of the dose curve; as a rule, active = well fitted inhibition curve with a large enough effect; inconclusive = small, poorly fitted or top-dose-only effect; inactive = flat fitted curve, though single readings scatter. Where a SMILES comes first, the peptide text is derived from it. Bridges are numbered along the chain shown (N, C = ends). [ ]: non-standard residue; d: D form. The star is where a group is joined. Dab(CH2SO3H) = N[C@@H](CCNCS(=O)(=O)O)C(=O)O; X3 = CC[C@@H](C)CCCCC(=O)*; Dab = NCC[C@H](N)C(=O)O
# Molecular target: Voltage-gated inwardly rectifying potassium channel KCNH2 (Homo sapiens) (UniProt Q12809)
# Test: qHTS Assay for Small Molecule Inhibitors of the Human hERG Channel Activity (AID 588834);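 also: lower thallium flux fluorescence means stronger hERG block; nearly all actives have a fitted effect of over 50% in size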; as to activity change, negative = inhibition: top concentration of the series differs between compounds
# Conditions: U2OS BacMam hERG, FluxOR thallium flux fluorescence; series mostly up to 46.1 µM; activity change, negative = inhibition: at the top concentration
# Outline: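 hERG block measured as reduced thallium-dye (FluxOR) fluorescence after stimulation buffer addition, read over 2 min. Cells were hERG-BacMam-transduced U2OS exposed to compound ~10 min […]; concentration-response fitted with Hill equation for AC50.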
# % is scaled to controls: 0 for no effect and ±100 for the full control effect; potency is read from the fitted curve at half-maximal effect.
# Chain of Voltage-gated inwardly rectifying potassium channel KCNH2 (Homo sapiens) (Q12809 whole entry, looked up): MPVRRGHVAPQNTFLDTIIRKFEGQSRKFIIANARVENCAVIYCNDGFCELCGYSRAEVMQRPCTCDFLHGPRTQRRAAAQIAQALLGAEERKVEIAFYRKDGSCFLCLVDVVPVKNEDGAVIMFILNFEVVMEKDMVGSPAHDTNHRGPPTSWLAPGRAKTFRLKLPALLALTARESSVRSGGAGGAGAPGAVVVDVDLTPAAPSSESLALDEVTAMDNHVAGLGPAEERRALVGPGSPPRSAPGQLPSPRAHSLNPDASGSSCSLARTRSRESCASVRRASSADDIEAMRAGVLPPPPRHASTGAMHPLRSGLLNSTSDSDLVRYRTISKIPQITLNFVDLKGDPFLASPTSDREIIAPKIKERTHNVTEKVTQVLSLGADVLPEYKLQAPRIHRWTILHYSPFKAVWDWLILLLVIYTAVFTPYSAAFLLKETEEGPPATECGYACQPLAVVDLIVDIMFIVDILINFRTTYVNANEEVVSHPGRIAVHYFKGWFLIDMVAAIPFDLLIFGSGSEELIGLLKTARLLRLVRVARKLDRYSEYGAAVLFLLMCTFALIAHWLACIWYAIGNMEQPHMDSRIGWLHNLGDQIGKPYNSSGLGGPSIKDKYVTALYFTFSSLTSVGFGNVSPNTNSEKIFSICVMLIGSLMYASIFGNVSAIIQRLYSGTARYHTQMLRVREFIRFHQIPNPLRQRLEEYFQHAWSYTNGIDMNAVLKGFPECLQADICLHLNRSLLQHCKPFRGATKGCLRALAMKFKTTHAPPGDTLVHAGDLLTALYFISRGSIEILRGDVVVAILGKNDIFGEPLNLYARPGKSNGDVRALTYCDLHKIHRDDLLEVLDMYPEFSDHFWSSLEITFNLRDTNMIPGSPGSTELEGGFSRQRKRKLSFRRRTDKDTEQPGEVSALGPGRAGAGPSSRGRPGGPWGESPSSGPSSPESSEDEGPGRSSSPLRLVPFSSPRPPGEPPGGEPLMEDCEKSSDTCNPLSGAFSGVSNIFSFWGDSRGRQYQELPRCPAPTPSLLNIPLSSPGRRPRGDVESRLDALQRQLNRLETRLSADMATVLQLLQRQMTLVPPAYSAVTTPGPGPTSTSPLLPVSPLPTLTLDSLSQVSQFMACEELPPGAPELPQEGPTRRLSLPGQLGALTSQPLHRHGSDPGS
Compound,Potency,"activity change, negative = inhibition"
COC(=O)[C@H]1[C@H]2C[C@@H]3c4[nH]c5ccccc5c4CCN3C[C@H]2C[C@@H](OC(=O)c2cc(OC)c(OC)c(OC)c2)[C@@H]1OC,355 nM (active),
CO[C@@H]1[C@@H](O[C@@H]2O[C@H](C)[C@@H](O[C@H]3C[C@@](C)(O)[C@@H](O)[C@H](C)O3)[C@H](N(C)C)[C@H]2O)[C@@H](CC=O)C[C@@H](C)[C@@H](O[C@@H]2CC[C@H](N(C)C)[C@@H](C)O2)/C=C/C=C/C[C@@H](C)OC(=O)C[C@H]1O,,-1.02% [at 20.6 µM]
COc1cc([C@@H]2c3cc4c(cc3[C@@H](O[C@@H]3O[C@@H]5CO[C@@H](C)O[C@H]5[C@H](O)[C@H]3O)[C@H]3COC(=O)[C@H]23)OCO4)cc(OC)c1O,,7.85%
CC(C)=O,inactive,
CCc1ccc2c(c1)N(CC(C)CN(C)C)c1ccccc1S2 (centres undefined),7940 nM (active),
CC1(C)S[C@@H]2[C@H](NC(=O)C(C(=O)O)c3ccsc3)C(=O)N2[C@H]1C(=O)O (some centres undefined),,6.7%
C[C@]12O[C@H](C[C@]1(O)CO)n1c3ccccc3c3c4c(c5c6ccccc6n2c5c31)CNC4=O,,10.3%
CO[C@H]1C=CO[C@@]2(C)Oc3c(C)c(O)c4c(O)c(c5c(nc6cc(C)ccn65)c4c3C2=O)NC(=O)/C(C)=C\C=C[C@H](C)[C@H](O)[C@@H](C)[C@@H](O)[C@@H](C)[C@H](OC(C)=O)[C@@H]1C,,-26.2%
C[C@]12CCC(=O)C=C1CC[C@@H]1[C@@H]2[C@@H](O)C[C@@]2(C)[C@H]1CC[C@]2(O)C(=O)COP(=O)(O)O,,6.35%
COc1cc(-c2ccc(-[n+]3nc(-c4ccccc4)nn3-c3ccc([N+](=O)[O-])cc3)c(OC)c2)ccc1-[n+]1nc(-c2ccccc2)nn1-c1ccc([N+](=O)[O-])cc1,,23%
Cc1cn([C@H]2C[C@H](O)[C@@H](CO)O2)c(=O)[nH]c1=O,,11%
CC[N+](CC)(CC)CCC(O)(c1ccccc1)C1CCCCC1 (centres undefined),,2.59% [at 20.6 µM]
CCOC(=O)O[C@]1(C(=O)COC(=O)CC)CC[C@H]2[C@@H]3CCC4=CC(=O)C=C[C@]4(C)[C@H]3[C@@H](O)C[C@@]21C,,5.74% [at 20.6 µM]
O=C(O)C[C@H](O)C[C@H](O)/C=C/c1c(C2CC2)nc2ccccc2c1-c1ccc(F)cc1,,-4.45%
COc1cc2c(cc1O)CCN[C@]21CS[C@@H]2c3c(OC(C)=O)c(C)c4c(c3[C@H](COC1=O)N1[C@@H]2[C@H]2c3c(cc(C)c(OC)c3O)C[C@@H]([C@@H]1O)N2C)OCO4,,3.31%
COC(=O)C1=C(C#N)NC(C)=C(C(=O)OC(C)C)C1c1cccc([N+](=O)[O-])c1 (centres undefined),,3.77%
CC(=O)OCC(=O)[C@@]1(O)CC[C@H]2[C@@H]3C[C@H](C)C4=CC(=O)C=C[C@]4(C)[C@H]3[C@@H](O)C[C@@]21C,,-4.28%
CC[C@@H](C)CCCCC(=O)N[C@@H](CCNCS(=O)(=O)O)C(=O)N[C@H](C(=O)N[C@@H](CCNCS(=O)(=O)O)C(=O)N[C@H]1CCNC(=O)[C@H]([C@@H](C)O)NC(=O)[C@H](CCNCS(=O)(=O)O)NC(=O)[C@H](CCNCS(=O)(=O)O)NC(=O)[C@H](CC(C)C)NC(=O)[C@@H](CC(C)C)NC(=O)[C@H](CCNCS(=O)(=O)O)NC1=O)[C@@H](C)O (X3-[Dab(CH2SO3H)]T[Dab(CH2SO3H)][Dab][Dab(CH2SO3H)][dL]L[Dab(CH2SO3H)][Dab(CH2SO3H)]T; lactam 4-C),,-5.1%
CCOC(=O)C1=CC2(CC)CCCN3CCc4c(n1c1ccccc41)C32 (centres undefined),89.1 nM (active),
OCCO[C@@H]1[C@@H](O)[C@H](O)[C@@H](CO)O[C@@H]1O,,3.57%

Compound,Potency,"activity change, negative = inhibition"
C/C1=C2N=C(/C=C3N=C(/C(C)=C4\[N-][C@@](C)([C@@H]5N=C1[C@](C)(CCC(=O)NCC(C)OP(=O)(O)O[C@H]1[C@@H](O)[C@@H](n6cnc7cc(C)c(C)cc76)O[C@@H]1CO)[C@H]5CC(N)=O)[C@@](C)(CC(N)=O)[C@@H]4CCC(N)=O)[C@@](C)(CC(N)=O)[C@@H]\3CCC(N)=O)C(C)(C)[C@@H]/2CCC(N)=O.CC(=O)O.[Co] (some centres undefined),,2.33%
Cc1cc(C(=O)NNCc2ccccc2)no1,,1.38% [at 20.6 µM]
NC(=O)c1ncn(C2OC(CO)C(O)C2O)n1 (centres undefined),,-4.79%
O=C(O)CCC(=O)C(=O)O,inactive,
CC[C@@H](C(=O)[C@@H](C)[C@@H](O)[C@H](C)CCc1ccc(C)c(O)c1C(=O)O)[C@H]1O[C@](CC)([C@H]2CC[C@](O)(CC)[C@H](C)O2)C[C@@H]1C,,151%
O=C1C(=O)c2ncccc2-c2cccnc21,,8.63%
C[C@]12C=CC(=O)N[C@@H]1CC[C@@H]1[C@@H]2CC[C@]2(C)[C@@H](C(=O)Nc3cc(C(F)(F)F)ccc3C(F)(F)F)CC[C@@H]12,2510 nM (active),
COC(=O)CCC(=O)CN,,-3.52%
COC(F)(F)C(Cl)Cl,,5.46%
Nc1ccn([C@H]2CS[C@@H](CO)O2)c(=O)n1,,-1.62% [at 92.2 µM]
O=S(=O)(O)O,inactive,
CCOc1ccc(N=Nc2ccc(N)cc2N)cc1,,15.8%
CCCCC(=O)N(Cc1ccc(-c2ccccc2-c2nn[nH]n2)cc1)[C@@H](C(=O)O)C(C)C,,8.58%
CCCCCCCC(=O)O,inactive,
CCOC(C)=O,inactive,
Cc1cc(CC(C)CC(C)(C)C)n(O)c(=O)c1 (centres undefined) (tested in a mixture with another compound),,29.2%
Cc1ccccc1,inactive,
CC(C)(C)NC(=O)[C@@H]1C[C@@H]2CCCC[C@@H]2CN1C[C@@H](O)[C@H](Cc1ccccc1)NC(=O)[C@H](CC(N)=O)NC(=O)c1ccc2ccccc2n1,35500 nM (active),
CCCCCCOc1ccc(C(=N)N(CCCC)CCCC)c2ccccc12,2240 nM (active),
